HCMV antiviral – human cytomegalovirus inhibition; HFF cells, HCMV-luciferase reporter, 72 h; stronger effect = lower value; activity change, negative = inhibition, % at 57.5 µM; 410,000 compounds, 4.5% hits; AID 1259415; in the data active = activity change below about -60%; inconclusive = no clear call, values can overlap the other calls; inactive = above about -39%
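Cell-based, HFFs, 1000 cells/well, 16 h 37C; cpds in DMSO + HCMV-luc, MOI 1 PFU/cell; 72 h 37C; OneGlo luminescence after 5 min RT; norm. to buffer vs Salinomycin 10uM.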
HCV inh – HCV inhibition | Huh7.5.1 HCVcc-Cre infection, luciferase reporter, 44 h | Potency, µM (doses to about 41.8 µM), for inactives: at the highest dose activity change, negative = inhibition, usual class: inhibitors | 340,000 compounds, 3.4% hits; active = well fitted inhibition curve with a large enough effect; inconclusive = small, poorly fitted or top-dose-only effect, or another doubt; inactive = no such curve, though single readings can be large or run the other way; also: potency is read from the fitted curve at half-maximal effect
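A cell-based infection assay in which seeded cells (1,000 per well) receive test compound after 4 h, are inoculated with HCVcc-Cre at approximately 0.5 moi, and are incubated 44 h before luminescence detection.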
FMDV inh – antivirals against foot and mouth disease virus. FMDV antiviral cell-based qHTS. Potency, µM (top dose mostly 57.9 µM), for inactives: at the top dose activity change, negative = inhibition, most hits filed as inhibitors. 410,000 compounds, 1.2% hits. AID 1159524; calls by dose curve; tested in HEK293T cells; also: read-out not given here; potency is read from the fitted curve at half-maximal effect; nearly all actives have a fitted effect of over 45% in size
LASV entry inh – inhibitors of Lassa virus binding or cell entry. Lassa virus pseudotype entry inhibition, cell reporter. Potency, µM (doses to about 37.9 µM), inactives show at the top dose activity change, negative = inhibition, actives largely listed as inhibitors. 300,000 compounds, 1.2% hits; calls by dose curve; tested in HEK293 cells; also: potency is read from the fitted curve at half-maximal effect; nearly all actives have a fitted effect of over 50% in size
MARV entry inh – blocks Marburg virus binding to or entry into cells; Potency, µM (doses to about 37.8 µM), for the others: at the top dose activity change, negative = inhibition, usual class: inhibitors; Marburg virus pseudotyped entry inhibition, cell reporter; 300,000 compounds, 1.8% hits; AID 540276; calls by dose curve; tested in HEK293 cells; also: potency is read from the fitted curve at half-maximal effect
Numbers without * were called inactive; ? = inconclusive; . = not tested or not shown; [ ] = dose if it differs, or a comment. Hits are enriched below; roughly 7.9% of the tested compounds scored in any of these assays. % is scaled to controls: 0 for no effect and ±100 for the full control effect.

SMILES	HCMV antiviral	HCV inh	FMDV inh	LASV entry inh	MARV entry inh
CCOC(=O)N1CCC(NC(=O)c2ccc3c(c2)N=C(CC)c2cc(C)ccc2S3)CC1	0	3.2µM*	?	?	?
Nc1c(-c2ccccc2)c(CSc2nc3ccccc3[nH]2)nn1-c1ccc(Cl)cc1	-39	11µM*	0%	?	?
Fc1ccccc1N1CCN(c2ncnc3c2nc2n3CCCCC2)CC1	7	.	?	-8%[46.1 µM]	.
CCCCc1c(-c2ccc(OC)c(OC)c2)ncn1CCc1ccccc1OC	-94*	.	?	.	.
CCc1ccc2nc(N=C(N)N)nc(C)c2c1	-87*	5µM*	?	-5%	?
COc1ccc2c(c1OC)CN(C)CCc1cc3c(cc1C(=O)C2)OCO3	2	-3%	-24%	3%	?
COc1ccc(Cl)cc1Nc1cc(C)nc2nc(-c3ccccc3C)nn12	9	.	-17%	5%[46.1 µM]	7%[46.1 µM]
COc1ccc(-c2nc(SCC(=O)NC3CCCC3)c(-c3ccc(C)cc3)[nH]2)cc1OC	0	.	0%	?	?
C(=C\c1ccccc1)/CSc1nnc(-c2ccccn2)n1Cc1ccco1	-13	10µM*	0%	?	?
O=C(CN1C(=O)c2ccccc2S1(=O)=O)Nc1cccc(S(=O)(=O)N2CCCCC2)c1	0	-8%	-3%	15%	-13%
O=c1cc(COc2ccccc2Cl)nc2scc(-c3ccccc3)n12	-88*	.	-14%	2%[46.1 µM]	?
CC1(C(=O)N/N=C/c2c(F)c(F)c(F)c(F)c2F)CC1(Cl)Cl (stereo not drawn)	?	11µM*	-22%	?	?
COC(=O)/C=C/[C@H]1CCCN1c1ccc(OC)cc1	-14	.	.	.	.
COc1ccccc1NC(=O)Nc1ccc(Cl)c(S(=O)(=O)Nc2ccccc2OC)c1	4	?	4%	?	?
O=C(N/N=C\c1c(O)ccc2ccccc12)c1ccc(S(=O)(=O)N2CCCCC2)cc1	-103*	5µM*	-12%	?	1.3µM*
CCn1c(-c2ccccc2F)nc2cc(C(=O)NCC3CCOCC3)cc(NC(C)=O)c21	.	.	-7%	.	.
O=C(NNc1nc2ccccc2s1)Nc1ccc(F)cc1	0	5%	43%	.	.
CCc1cccc2c(C(=O)CN3C(=O)NC4(CCc5ccccc54)C3=O)c[nH]c12 (stereo not drawn)	-69*	?	-27%	?	?
Oc1c(C(c2ccccc2F)N2CCC3(CC2)OCCO3)sc2nc(-c3ccco3)nn12 (stereo not drawn)	11	.	12%	?	.
c1cnc2c(c1)ncc1cscc12	-22	4%	2%	3%	2%
CC(C)c1ccc(NC(=O)C2CCC(CNS(=O)(=O)c3ccc4c(c3)CCCC(=O)N4)CC2)cc1 (stereo not drawn)	-25	.	25µM*	?	.
COc1ccc(OC)c(C(c2nnnn2C2CCCC2)N2CCN(c3ccccc3)CC2)c1 (stereo not drawn)	-6	-24%	-5%	?	10µM*
C[C@H]1[C@@H](NS(=O)(=O)c2ccccc2)CC[C@@]23CCCN2C(=O)CCC[C@@H]13	-16	.	.	.	.
Cc1cc(C)cc(NC(=O)c2cc(S(=O)(=O)NCCC3=CCCCC3)ccc2F)c1	-14	.	3%	19%[46.1 µM]	.
COc1cc(/C=C(/C#N)c2ccc(F)cc2)ccc1Oc1ccc([N+](=O)[O-])cn1	-61*	2.5µM*	?	?	?
COc1ccc(/C=C2\CCCC3C2=NN(C(=O)c2ccco2)C3c2ccc(OC)c(OC)c2)cc1OC (stereo not drawn)	43	-22%	-2%	?	?
CC(=O)c1ccc(OCc2cn(CC(=O)c3ccc(O)cc3)nn2)cc1C	.	.	.	-2%[46.1 µM]	.
COc1cc2c(cc1C(F)(F)F)N(C(=O)Nc1cc(F)cc(-c3cccnc3)c1)CC2	.	.	-4%	.	1.3µM*
O=C(NCCN1CCCC1)c1ccc2c(c1)N(Cc1cccc(Cl)c1)C(=O)c1ccccc1S2(=O)=O	-77*	?	4%	.	.

Screening data deposited in PubChem BioAssay by National Center for Advancing Translational Sciences (NCATS).
